Measured values published in article PMC4336329 (PLoS ONE, 2015).
Screen size: about 310,000 compounds; about 14,000 (4.5%) showed an effect of 50% or more. Effects have a minus sign here. The list comes from a sample in which strong results are over-represented; it also holds similar structures and randomly drawn compounds.
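Also: peak tail current of the secondary pulse compared with the same well before compound.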

What follows are compounds tested against human ether-à-go-go-related gene (hERG) potassium channel (human, UniProt Q12809) (assay: primary screen, population patch clamp on CHO cells stably expressing hERG; higher = less effect of the substance).
Sequence of human ether-à-go-go-related gene (hERG) potassium channel (Q12809 whole entry, looked up): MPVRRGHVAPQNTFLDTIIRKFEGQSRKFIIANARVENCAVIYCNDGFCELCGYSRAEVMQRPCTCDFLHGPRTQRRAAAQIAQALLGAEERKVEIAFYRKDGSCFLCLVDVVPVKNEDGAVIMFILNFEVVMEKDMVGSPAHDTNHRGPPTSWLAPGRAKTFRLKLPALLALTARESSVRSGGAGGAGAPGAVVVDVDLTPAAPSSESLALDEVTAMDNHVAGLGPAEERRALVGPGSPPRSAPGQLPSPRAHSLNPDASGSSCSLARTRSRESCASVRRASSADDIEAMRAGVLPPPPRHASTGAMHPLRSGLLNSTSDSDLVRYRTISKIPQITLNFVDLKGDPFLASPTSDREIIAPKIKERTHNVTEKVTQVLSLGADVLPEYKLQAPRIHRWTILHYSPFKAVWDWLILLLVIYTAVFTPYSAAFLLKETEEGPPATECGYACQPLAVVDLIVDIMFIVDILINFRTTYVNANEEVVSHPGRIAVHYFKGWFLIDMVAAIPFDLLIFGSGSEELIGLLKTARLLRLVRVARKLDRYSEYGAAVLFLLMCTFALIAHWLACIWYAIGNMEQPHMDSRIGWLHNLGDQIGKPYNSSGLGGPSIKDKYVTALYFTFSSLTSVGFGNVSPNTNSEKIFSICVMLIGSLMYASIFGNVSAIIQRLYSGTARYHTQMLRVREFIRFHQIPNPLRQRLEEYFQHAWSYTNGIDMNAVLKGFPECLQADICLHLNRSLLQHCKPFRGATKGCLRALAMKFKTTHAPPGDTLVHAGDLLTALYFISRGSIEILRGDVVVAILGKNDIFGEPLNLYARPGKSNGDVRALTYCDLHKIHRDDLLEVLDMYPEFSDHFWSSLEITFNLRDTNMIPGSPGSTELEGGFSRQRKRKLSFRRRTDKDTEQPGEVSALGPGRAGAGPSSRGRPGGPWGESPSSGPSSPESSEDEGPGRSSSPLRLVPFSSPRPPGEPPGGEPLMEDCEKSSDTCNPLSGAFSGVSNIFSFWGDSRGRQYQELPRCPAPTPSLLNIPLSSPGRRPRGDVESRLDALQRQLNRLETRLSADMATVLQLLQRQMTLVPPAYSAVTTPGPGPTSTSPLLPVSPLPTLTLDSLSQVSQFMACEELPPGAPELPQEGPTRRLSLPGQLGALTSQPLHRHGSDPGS
For `Cc1nc2ccccn2c1C(=O)N/N=C/c1ccc([N+](=O)[O-])o1`, the “hERG current change (%, negative = inhibition) at 10uM” value was -64.1%. For `Cc1ccc(C)c(CN2CCC(CNC(=O)Nc3cccc(Cl)c3C)CC2)c1`, the “hERG current change (%, negative = inhibition) at 10uM” value was -43.1%. With `Cc1cccc(C(=O)N2CCCC(Nc3ccc(C(C)C)cc3)C2)n1` (centres unmarked) the “hERG current change (%, negative = inhibition) at 10uM” value was 0.95%. `Cc1ccc(C(=O)COC(=O)CNC(=O)C(c2ccccc2)c2ccccc2)cc1[N+](=O)[O-]` was tested, and the “hERG current change (%, negative = inhibition) at 10uM” value was 4.33%. For `N#CC1(c2nc3ccccc3[nH]2)CC1c1ccc2c(c1)OCO2` (centres unmarked), the “hERG current change (%, negative = inhibition) at 10uM” value was 0.101%. `COc1cc(Cl)c(C)cc1NC(=O)c1cc(S(=O)(=O)N(C)C)ccc1N1CCCC1` was tested, and the “hERG current change (%, negative = inhibition) at 10uM” value was -51.8%. For `O=C(CSc1nnnn1-c1ccccc1)NCC1(N2CCOCC2)CCCCC1`, the “hERG current change (%, negative = inhibition) at 10uM” value was -21.3%. For `COc1ccccc1C(c1nnnn1Cc1ccccc1)N1CCN(C2CCCC2)CC1.Cl` (centres unmarked), the “hERG current change (%, negative = inhibition) at 10uM” value was -35.5%. For `O=C(N/C(=C\c1cccs1)C(=O)N1CCOCC1)c1cccs1`, the “hERG current change (%, negative = inhibition) at 10uM” value was -9.07%. In the case of `Nc1nc(COC(=O)CCC(=O)c2ccc(Cl)cc2)nc(Nc2ccccc2)n1`, the “hERG current change (%, negative = inhibition) at 10uM” value is reported as 6.39%. For `O=C(NCCCn1ccnc1)c1ccc(N2CCCCC2)c([N+](=O)[O-])c1`, the “hERG current change (%, negative = inhibition) at 10uM” value was -71.7%. In the case of `CCCCCC(=O)Nc1ccc(-c2csc(C)n2)cc1`, the “hERG current change (%, negative = inhibition) at 10uM” value is reported as 18.7%. For `O=C(COC(=O)C1CCN(S(=O)(=O)c2cccs2)CC1)NCc1ccc(F)cc1`, the “hERG current change (%, negative = inhibition) at 10uM” value was -49.7%. `Nc1ncc([N+](=O)[O-])s1` was tested, and the “hERG current change (%, negative = inhibition) at 10uM” value was 19.6%. For `CCN1CCN(CCNC(=O)c2cc(Cl)c(NC(=O)C3=C(C)OCCS3)cc2OC)CC1`, the “hERG current change (%, negative = inhibition) at 10uM” value was -73.4%. With `CC1CCN(Cc2c(C(=O)N/N=C/c3cc(Br)ccc3O)nnn2-c2nonc2N)CC1` the “hERG current change (%, negative = inhibition) at 10uM” value was 19.9%. `O=C(c1cccc(F)c1)N1CCN(Cc2ccco2)CC1` was tested, and the “hERG current change (%, negative = inhibition) at 10uM” value was 4.78%. `CCOc1ccc(CCNc2ccc3nnc(-c4ccccc4)n3n2)cc1OCC` was tested, and the “hERG current change (%, negative = inhibition) at 10uM” value was 1.95%. With `O=C(CN1Cc2ccccc2C1=O)Nc1ccc2c(c1)OCCO2` the “hERG current change (%, negative = inhibition) at 10uM” value was 3.26%. With `CCC1CCCCN1CC(=O)c1c(C)[nH]c2cc(C)ccc12` (centres unmarked) the “hERG current change (%, negative = inhibition) at 10uM” value was -27.7%. In the case of `CCN(CC)CCCN(C(=O)c1cccc(C)c1)c1nc(-c2ccc(OC)cc2)cs1`, the “hERG current change (%, negative = inhibition) at 10uM” value is reported as -78.2%. With `O=C(NC1CC1)C1=C[C@@H](c2ccc(C(F)(F)F)cc2)C[C@@H](OCc2ccc(CO)cc2)O1` the “hERG current change (%, negative = inhibition) at 10uM” value was -63.2%. In the case of `COc1ccc(CCNC(=O)C2CCN(C(=O)c3cccs3)CC2)cc1`, the “hERG current change (%, negative = inhibition) at 10uM” value is reported as -0.649%. `CC(C)CCN1CCN(Cc2cccn2-c2nccs2)CC1CCO` (centres unmarked) was tested, and the “hERG current change (%, negative = inhibition) at 10uM” value was -52.1%. For `Cc1ccc(-c2cc3nc(-c4ccc(Br)cc4)cc(N)n3n2)cc1`, the “hERG current change (%, negative = inhibition) at 10uM” value was -8.51%. In the case of `O=[N+]([O-])c1ccccc1N/N=C1\CC2CC=CC12` (centres unmarked), the “hERG current change (%, negative = inhibition) at 10uM” value is reported as 46.5%. In the case of `CCOc1ccc(OCC)c(NC(=O)C2CCN(c3ncccn3)CC2)c1`, the “hERG current change (%, negative = inhibition) at 10uM” value is reported as -30%. With `COc1cc2c(cc1OC)C(C)N(S(=O)(=O)c1ccc(C)cc1)CC2` (centres unmarked) the “hERG current change (%, negative = inhibition) at 10uM” value was -15%. With `CCCCCNC(=O)C1c2ccccc2Oc2ccccc21` the “hERG current change (%, negative = inhibition) at 10uM” value was 2.44%. In the case of `Cl.O=C(CNC1=NCCC1)c1ccc(Cl)cc1`, the “hERG current change (%, negative = inhibition) at 10uM” value is reported as -12.2%. `Cc1c2cnn(CC(=O)NCCCN3CC(C)CC(C)C3)c(=O)c2c(C)n1Cc1ccccc1Cl` (centres unmarked) was tested, and the “hERG current change (%, negative = inhibition) at 10uM” value was -36.7%. `CC(C)(C)N1CC(c2nc3ccccc3n2Cc2ccccc2)CC1=O` (centres unmarked) was tested, and the “hERG current change (%, negative = inhibition) at 10uM” value was -47.2%. `COc1cccc(OC)c1C(=O)Nc1ccccc1C(=O)N1CCOCC1` was tested, and the “hERG current change (%, negative = inhibition) at 10uM” value was 5.4%. For `OCCC1CN(Cc2ccc(C(F)(F)F)cc2)CCN1Cc1ccccc1` (centres unmarked), the “hERG current change (%, negative = inhibition) at 10uM” value was -56.8%. With `Cc1ccc(-c2ccc(=O)n(CC(=O)NCCN3CCCCC3C)n2)cc1` (centres unmarked) the “hERG current change (%, negative = inhibition) at 10uM” value was 0.96%. `Cc1nonc1CN(C)C(=O)c1cc(COc2ccc(F)cc2Cl)on1` was tested, and the “hERG current change (%, negative = inhibition) at 10uM” value was -4.29%. For `COc1ccc(/C=C/C(=O)N(Cc2cccs2)C2CCS(=O)(=O)C2)cc1` (centres unmarked), the “hERG current change (%, negative = inhibition) at 10uM” value was -48.6%. With `CCCCc1ccc(S(=O)(=O)NC2CCS(=O)(=O)C2)cc1` (centres unmarked) the “hERG current change (%, negative = inhibition) at 10uM” value was -2.26%. `CCN1CCN(C(c2cccnc2)c2c(NC(=O)c3ccco3)sc(C)c2C)CC1` (centres unmarked) was tested, and the “hERG current change (%, negative = inhibition) at 10uM” value was -58.4%. For `Cc1cc(C(=O)N/N=C/C=C/c2cccc([N+](=O)[O-])c2)n[nH]1`, the “hERG current change (%, negative = inhibition) at 10uM” value was -3.28%. `CC1(c2ccc(OC(F)F)cc2)NC(=O)N(CC(=O)Nc2ccc3c(c2)OCO3)C1=O` (centres unmarked) was tested, and the “hERG current change (%, negative = inhibition) at 10uM” value was -36.5%. For `CN(Cc1ccc(Cl)cc1Cl)C(=O)c1cc(=O)c2ccccc2o1`, the “hERG current change (%, negative = inhibition) at 10uM” value was -53.4%. `O=C(COC(=O)c1ccccc1C(=O)c1ccccc1)NCCc1ccc(Cl)cc1Cl` was tested, and the “hERG current change (%, negative = inhibition) at 10uM” value was -31.9%. With `Cc1nn2c(C(F)(F)F)cc(-c3ccc(Cl)cc3)nc2c1C(=O)N1CCOCC1` the “hERG current change (%, negative = inhibition) at 10uM” value was -13.6%. `CC(C(=O)OCC(=O)c1cccc([N+](=O)[O-])c1)N1C(=O)C2C3CCC(C3)C2C1=O` (centres unmarked) was tested, and the “hERG current change (%, negative = inhibition) at 10uM” value was 2.55%. With `O=C(c1cc2c(s1)-c1ccccc1OC2)N1CCN(c2ccccc2)CC1` the “hERG current change (%, negative = inhibition) at 10uM” value was 8.08%. For `Cc1cccc2c(C(=O)Nn3cnnc3)cc(-c3ccccc3Cl)nc12`, the “hERG current change (%, negative = inhibition) at 10uM” value was 25.8%.
